# Data: the supplement of paper PMC3545927
# This is one part of the list. No count for the full screen is at hand.
# Target: furin, P09958
# Assay: furin cleavage Z-score vs untreated control; higher = more cleavage, active = 3.5 or more, inactive = 1 or less, 8 variable residues between constant flanks
# Method in brief: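 Cleavage by purified furin was measured on 8-mer peptides fused to a cDNA oligonucleotide and held on magnetic beads by their N-terminus. Reactions (0.01 ml, 1:10 enzyme:substrate) ran 7.5, 15 or 30 min in 50 mM HEPES pH 7.5 with CaCl2 and NaCl. Released DNA was adapter-tagged by PCR and sequenced, with read counts giving abundance. Log counts versus furin-free reactions were lowess-adjusted and scaled by median absolute deviation to give the cleavage Z-score.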
# Chain of furin, P09958 (P09958 whole entry): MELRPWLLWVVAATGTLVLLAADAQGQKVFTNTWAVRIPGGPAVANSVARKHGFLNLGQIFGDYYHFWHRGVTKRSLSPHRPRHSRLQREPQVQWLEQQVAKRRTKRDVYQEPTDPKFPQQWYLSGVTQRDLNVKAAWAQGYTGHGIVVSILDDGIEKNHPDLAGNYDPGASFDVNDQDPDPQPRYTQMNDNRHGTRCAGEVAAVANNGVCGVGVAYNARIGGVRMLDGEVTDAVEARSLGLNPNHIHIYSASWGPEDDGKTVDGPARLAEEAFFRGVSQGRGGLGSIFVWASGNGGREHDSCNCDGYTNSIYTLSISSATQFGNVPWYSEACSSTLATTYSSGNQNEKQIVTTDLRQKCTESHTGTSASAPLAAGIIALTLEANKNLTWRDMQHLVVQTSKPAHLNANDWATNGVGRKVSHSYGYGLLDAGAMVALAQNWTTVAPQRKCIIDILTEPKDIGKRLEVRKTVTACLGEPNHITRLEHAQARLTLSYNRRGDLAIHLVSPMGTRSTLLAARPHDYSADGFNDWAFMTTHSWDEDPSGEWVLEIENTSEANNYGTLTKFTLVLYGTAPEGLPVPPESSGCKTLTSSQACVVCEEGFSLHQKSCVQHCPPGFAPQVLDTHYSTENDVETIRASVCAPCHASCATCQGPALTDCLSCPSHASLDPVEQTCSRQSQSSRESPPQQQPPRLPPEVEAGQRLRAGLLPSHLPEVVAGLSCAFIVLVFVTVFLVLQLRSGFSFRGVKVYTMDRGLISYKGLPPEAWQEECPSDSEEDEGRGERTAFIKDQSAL
Sequence,furin cleavage Z-score (7.5 min),furin cleavage Z-score (15 min),furin cleavage Z-score (30 min)
CAVVICSMSYAGNASASA [HC2024],-0.215 (inactive),-0.424 (inactive),-0.762 (inactive)
CAEVPCHRWSAGNASASA [HC2388],0.964 (inactive),1.69,1.98
CASWHLNSTAAGNASASA [HC370],0.22 (inactive),-0.449 (inactive),0.876 (inactive)
CASTPCSAHHAGNASASA [HC2575],-0.38 (inactive),-0.288 (inactive),0.459 (inactive)
CARPWRDLPEAGNASASA [FS-3031],-1.17 (inactive),0.355 (inactive),-0.221 (inactive)
CARRRRSLPEAGNASASA [FS-2796],9.29 (active),10.5 (active),8.81 (active)
CADSRGSLLSAGNASASA [HC734],-0.053 (inactive),-0.939 (inactive),-0.328 (inactive)
CARRRRSFRRAGNASASA [FS-376],5.2 (active),6.31 (active),8.15 (active)
CAKRRRSLHHAGNASASA [FS-1672],4.3 (active),5.5 (active),6.07 (active)
CARRRRCLNGAGNASASA [FS-1783],5.37 (active),5.63 (active),3.81 (active)
CATSPCSGSWAGNASASA [HC1857],-0.464 (inactive),-0.0771 (inactive),-1.88 (inactive)
CASFPCSAHLAGNASASA [HC2487],-0.137 (inactive),-0.966 (inactive),-0.392 (inactive)
CAGPLRSKRRAGNASASA [FS-128],3.54 (active),3.82 (active),0.894 (inactive)
CAGVYLLPRRAGNASASA [HC177],-0.35 (inactive),0.113 (inactive),0.636 (inactive)
CARPLRSSERAGNASASA [FS-2056],-0.31 (inactive),-0.454 (inactive),-0.848 (inactive)
CAQPTRSKRRAGNASASA [FS-140],8.89 (active),11.6 (active),8.5 (active)
CAQPIPKARRAGNASASA [HC192],-0.161 (inactive),1.41,-0.434 (inactive)
CARPTRPLEVAGNASASA [FS-2747],-0.707 (inactive),-0.831 (inactive),0.199 (inactive)
CARLGRQVDSAGNASASA [FS-1738],0.0659 (inactive),0.283 (inactive),1.6
CARQLRSAPPAGNASASA [FS-2758],3.01,4.5 (active),4.16 (active)
CARLPRSAPPAGNASASA [FS-2572],5.97 (active),5.41 (active),5.19 (active)
CARLHRFAPPAGNASASA [HC1225],-1.52 (inactive),1.01,0.153 (inactive)

Sequence,furin cleavage Z-score (7.5 min),furin cleavage Z-score (15 min),furin cleavage Z-score (30 min)
CARSFRSVRSAGNASASA [FS-3233],-0.0905 (inactive),1.16,1.57
CARFWKSAPPAGNASASA [FS-2140],-0.578 (inactive),0.202 (inactive),-1.15 (inactive)
CAMTRYSAPPAGNASASA [HC1542],1.05,-0.0414 (inactive),-1.39 (inactive)
CALLISQAEAAGNASASA [HC530],-0.545 (inactive),-1.15 (inactive),-0.368 (inactive)
CARLPRGAEAAGNASASA [FS-1743],3.99 (active),2.77,3.19
CARLPRSVRSAGNASASA [FS-1263],5.43 (active),4.73 (active),4.77 (active)
CARRQRGAEAAGNASASA [FS-1782],0.38 (inactive),-0.365 (inactive),1.17
CAPAPSGCPPAGNASASA [HC1346],-1.72 (inactive),-0.997 (inactive),-0.764 (inactive)
CALEFWEGVFAGNASASA [HC938],0.499 (inactive),-0.214 (inactive),-0.35 (inactive)
CAMDECSQHLAGNASASA [HC1691],-1.05 (inactive),-0.767 (inactive),-1.23 (inactive)
CAEHPCHRPSAGNASASA [HC2335],0.592 (inactive),0.873 (inactive),-0.909 (inactive)
CADTEVAASCAGNASASA [HC566],0.247 (inactive),0.504 (inactive),-0.572 (inactive)
CARFGRGFTVAGNASASA [FS-2922],0.116 (inactive),0.0326 (inactive),0.349 (inactive)
CARGGRDHGDAGNASASA [FS-2014],-0.697 (inactive),-0.0412 (inactive),-1.45 (inactive)
CARGMRALGVAGNASASA [FS-1710],-0.000681 (inactive),0.448 (inactive),0.128 (inactive)
CARGKRAITDAGNASASA [FS-2554],9.38 (active),10.5 (active),9.27 (active)
CARGKPGIYRAGNASASA [HC907],0.0246 (inactive),1.3,0.963 (inactive)
CARGKRATTVAGNASASA [FS-3249],8.17 (active),9.95 (active),8.35 (active)
CAWPLYGNEGAGNASASA [HC202],0.645 (inactive),-0.347 (inactive),0.229 (inactive)
CAEVVTMTWVAGNASASA [HC148],0.302 (inactive),0.42 (inactive),1.21
CAPALSTGLIAGNASASA [HC502],1.72,1.24,-0.0208 (inactive)
